From publication PMC11006913 come the findings set out here.

Holding throughout (assay): PBM; 200 nM protein, PBS
Holding throughout (settings): dsDNA, one strand shown

In assay [1] the target is HESX1 (Homo sapiens, UniProt Q9UBX0 95-180, R165K).
In assay [2] the target is SHOX (Homo sapiens, UniProt O15266 103-189).
For another assay, the target named is ALX4 (Homo sapiens, UniProt Q9H161 200-286, Q225E).
Assay [3] deals with HESX1 (Homo sapiens, UniProt Q9UBX0 95-180).
Another assay concerns the target MSX2 (Homo sapiens, UniProt P35548 130-214, R199I).
Assay [4] deals with ALX1 (Homo sapiens, UniProt Q15699 118-204, L144V).
ALX1 (Homo sapiens, UniProt Q15699 118-204, L144V), sequence (Q15699 118-204 L144V): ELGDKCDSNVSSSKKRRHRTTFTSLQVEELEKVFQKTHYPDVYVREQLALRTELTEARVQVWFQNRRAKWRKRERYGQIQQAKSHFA
Assay [5] has as its target ALX3 (Homo sapiens, UniProt O95076 139-225, N203Q).
Assay [6] has as its target SHOX (Homo sapiens, UniProt O15266 103-189, R173C).
The target in assay [7] is ALX1 (Homo sapiens, UniProt Q15699 118-204, L144R).
ALX1 (Homo sapiens, UniProt Q15699 118-204, L144R), sequence (Q15699 118-204 L144R): as the sequence (Q15699 118-204 L144V) above, with V27R counted along it
The target of assay [8] is ALX3 (Homo sapiens, UniProt O95076 139-225).
ALX3 (Homo sapiens, UniProt O95076 139-225), sequence (O95076 139-225): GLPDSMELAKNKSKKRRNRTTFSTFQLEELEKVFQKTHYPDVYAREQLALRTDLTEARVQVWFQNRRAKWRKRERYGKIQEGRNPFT
Assay [9] has as its target PROP1 (Homo sapiens, UniProt O75360 56-141).
Assay [10] addresses HESX1 (Homo sapiens, UniProt Q9UBX0 95-180, R109Q).
Assay [11] concerns the target PROP1 (Homo sapiens, UniProt O75360 56-141, R99H).
In assay [12] the target is ALX3 (Homo sapiens, UniProt O95076 139-225, L168Q).
ALX3 (Homo sapiens, UniProt O95076 139-225, L168Q), sequence (O95076 139-225 L168Q): as the sequence (O95076 139-225) above, with L30Q counted along it
The target in assay [13] is HESX1 (Homo sapiens, UniProt Q9UBX0 95-180, P111T).
HESX1 (Homo sapiens, UniProt Q9UBX0 95-180, P111T), sequence (Q9UBX0 95-180 P111T): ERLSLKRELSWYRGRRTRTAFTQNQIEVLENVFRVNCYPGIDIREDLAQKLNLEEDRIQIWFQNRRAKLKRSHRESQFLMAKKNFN
Assay [14] deals with ALX3 (Homo sapiens, UniProt O95076 139-225, L168V).
ALX3 (Homo sapiens, UniProt O95076 139-225, L168V), sequence (O95076 139-225 L168V): as the sequence (O95076 139-225) above, with L30V counted along it
Assay [15] addresses PROP1 (Homo sapiens, UniProt O75360 56-141, F88S).
Assay [16] deals with HESX1 (Homo sapiens, UniProt Q9UBX0 95-180, F115L).
HESX1 (Homo sapiens, UniProt Q9UBX0 95-180, F115L), sequence (Q9UBX0 95-180 F115L): as the sequence (Q9UBX0 95-180 P111T) above, with T17P, F21L counted along it
In assay [17] the target is ALX1 (Homo sapiens, UniProt Q15699 118-204).
ALX1 (Homo sapiens, UniProt Q15699 118-204), sequence (Q15699 118-204): as the sequence (Q15699 118-204 L144V) above, with V27L counted along it
Assay [18] concerns the target ALX3 (Homo sapiens, UniProt O95076 139-225, N203S).

PROP1 (Homo sapiens, UniProt O75360 56-141, R99H), sequence (O75360 56-141 R99H): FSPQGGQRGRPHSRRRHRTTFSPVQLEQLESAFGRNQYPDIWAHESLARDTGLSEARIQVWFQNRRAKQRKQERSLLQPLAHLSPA
PROP1 (Homo sapiens, UniProt O75360 56-141), sequence (O75360 56-141): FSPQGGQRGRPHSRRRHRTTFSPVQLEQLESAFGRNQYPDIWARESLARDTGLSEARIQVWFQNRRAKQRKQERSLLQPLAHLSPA
SHOX (Homo sapiens, UniProt O15266 103-189), sequence (O15266 103-189): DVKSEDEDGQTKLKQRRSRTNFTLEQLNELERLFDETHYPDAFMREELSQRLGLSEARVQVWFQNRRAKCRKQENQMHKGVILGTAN
SHOX (Homo sapiens, UniProt O15266 103-189, R173C), sequence (O15266 103-189 R173C): as the sequence (O15266 103-189) above, with R71C counted along it
ALX3 (Homo sapiens, UniProt O95076 139-225, N203S), sequence (O95076 139-225 N203S): as the sequence (O95076 139-225) above, with N65S counted along it
MSX2, sequence (P35548 130-214 R199I): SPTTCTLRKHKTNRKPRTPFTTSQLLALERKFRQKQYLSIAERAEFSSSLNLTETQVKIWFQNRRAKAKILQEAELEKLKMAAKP
ALX3 (Homo sapiens, UniProt O95076 139-225, N203Q), sequence (O95076 139-225 N203Q): as the sequence (O95076 139-225) above, with N65Q counted along it
HESX1 (Homo sapiens, UniProt Q9UBX0 95-180), sequence (Q9UBX0 95-180): as the sequence (Q9UBX0 95-180 P111T) above, with T17P counted along it
ALX4, sequence (Q9H161 200-286 Q225E): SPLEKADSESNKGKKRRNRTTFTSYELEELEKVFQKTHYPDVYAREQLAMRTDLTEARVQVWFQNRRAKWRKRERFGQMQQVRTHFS
HESX1 (Homo sapiens, UniProt Q9UBX0 95-180, R109Q), sequence (Q9UBX0 95-180 R109Q): as the sequence (Q9UBX0 95-180 P111T) above, with R15Q, T17P counted along it
HESX1 (Homo sapiens, UniProt Q9UBX0 95-180, R165K), sequence (Q9UBX0 95-180 R165K): as the sequence (Q9UBX0 95-180 P111T) above, with T17P, R71K counted along it
PROP1 (Homo sapiens, UniProt O75360 56-141, F88S), sequence (O75360 56-141 F88S): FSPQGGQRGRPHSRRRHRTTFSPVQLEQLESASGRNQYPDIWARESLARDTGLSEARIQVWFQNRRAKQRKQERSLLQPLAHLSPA

As for ATTAATTA, the binding signal with HESX1 [1] is 14 upbm affinity estimate (log intensity, higher = more binding, comparable within an allelic series); with SHOX [2] it was 13.3 upbm affinity estimate (log intensity, higher = more binding, comparable within an allelic series); in the assay with ALX4, 14.6 upbm affinity estimate (log intensity, higher = more binding, comparable within an allelic series); in the assay with HESX1 [3], 13.8 upbm affinity estimate (log intensity, higher = more binding, comparable within an allelic series); with MSX2, 13.4 upbm affinity estimate (log intensity, higher = more binding, comparable within an allelic series); with ALX1 [4], 12.5 upbm affinity estimate (log intensity, higher = more binding, comparable within an allelic series). For the same sequence, the binding signal is 8.67 upbm affinity estimate (log intensity, higher = more binding, comparable within an allelic series) in the assay with ALX3 [5]; 10.8 upbm affinity estimate (log intensity, higher = more binding, comparable within an allelic series) in the assay with SHOX [6]; 12.1 upbm affinity estimate (log intensity, higher = more binding, comparable within an allelic series) with ALX1 [7]; 13.2 upbm affinity estimate (log intensity, higher = more binding, comparable within an allelic series) with ALX3 [8]; 12.3 upbm affinity estimate (log intensity, higher = more binding, comparable within an allelic series) with PROP1 [9]; 11 upbm affinity estimate (log intensity, higher = more binding, comparable within an allelic series) in the assay with HESX1 [10]. Moreover, the binding signal is 12.5 upbm affinity estimate (log intensity, higher = more binding, comparable within an allelic series) with PROP1 [11]; 11.6 upbm affinity estimate (log intensity, higher = more binding, comparable within an allelic series) in the assay with ALX3 [12]; 12.5 upbm affinity estimate (log intensity, higher = more binding, comparable within an allelic series) with HESX1 [13]; 11.5 upbm affinity estimate (log intensity, higher = more binding, comparable within an allelic series) with ALX3 [14]; 8.37 upbm affinity estimate (log intensity, higher = more binding, comparable within an allelic series) with PROP1 [15]; 8.72 upbm affinity estimate (log intensity, higher = more binding, comparable within an allelic series) in the assay with HESX1 [16]. Besides, the binding signal in the assay with ALX1 [17] was 13.2 upbm affinity estimate (log intensity, higher = more binding, comparable within an allelic series); with ALX3 [18], 8.88 upbm affinity estimate (log intensity, higher = more binding, comparable within an allelic series).
For the sequence GTAATTAC, the binding signal in the assay with HESX1 [1] is 12.5 upbm affinity estimate (log intensity, higher = more binding, comparable within an allelic series); with SHOX [2] it was 12.4 upbm affinity estimate (log intensity, higher = more binding, comparable within an allelic series); with ALX4, 13.5 upbm affinity estimate (log intensity, higher = more binding, comparable within an allelic series); in the assay with HESX1 [3], 12.6 upbm affinity estimate (log intensity, higher = more binding, comparable within an allelic series); in the assay with MSX2, 13.2 upbm affinity estimate (log intensity, higher = more binding, comparable within an allelic series); with ALX1 [4] it was 12.1 upbm affinity estimate (log intensity, higher = more binding, comparable within an allelic series). Moreover, the binding signal is 8.56 upbm affinity estimate (log intensity, higher = more binding, comparable within an allelic series) in the assay with ALX3 [5]; 9.86 upbm affinity estimate (log intensity, higher = more binding, comparable within an allelic series) in the assay with SHOX [6]; 11.7 upbm affinity estimate (log intensity, higher = more binding, comparable within an allelic series) with ALX1 [7]; 12.7 upbm affinity estimate (log intensity, higher = more binding, comparable within an allelic series) with ALX3 [8]; 11.8 upbm affinity estimate (log intensity, higher = more binding, comparable within an allelic series) with PROP1 [9]; 9.11 upbm affinity estimate (log intensity, higher = more binding, comparable within an allelic series) with HESX1 [10]. For the same sequence, the binding signal with PROP1 [11] is 11.6 upbm affinity estimate (log intensity, higher = more binding, comparable within an allelic series); in the assay with ALX3 [12] it was 10.7 upbm affinity estimate (log intensity, higher = more binding, comparable within an allelic series); with HESX1 [13], 11 upbm affinity estimate (log intensity, higher = more binding, comparable within an allelic series); with ALX3 [14], 10.2 upbm affinity estimate (log intensity, higher = more binding, comparable within an allelic series); in the assay with PROP1 [15] it was 8.06 upbm affinity estimate (log intensity, higher = more binding, comparable within an allelic series); with HESX1 [16], 7.87 upbm affinity estimate (log intensity, higher = more binding, comparable within an allelic series). For the same sequence, the binding signal with ALX1 [17] was 12.5 upbm affinity estimate (log intensity, higher = more binding, comparable within an allelic series); with ALX3 [18], 8.69 upbm affinity estimate (log intensity, higher = more binding, comparable within an allelic series).
Take GATAATTA: the binding signal with HESX1 [1] was 13.6 upbm affinity estimate (log intensity, higher = more binding, comparable within an allelic series); in the assay with SHOX [2] it was 12.6 upbm affinity estimate (log intensity, higher = more binding, comparable within an allelic series); with ALX4 it was 14.1 upbm affinity estimate (log intensity, higher = more binding, comparable within an allelic series); in the assay with HESX1 [3], 13.4 upbm affinity estimate (log intensity, higher = more binding, comparable within an allelic series); with MSX2, 13.3 upbm affinity estimate (log intensity, higher = more binding, comparable within an allelic series); in the assay with ALX1 [4], 12.3 upbm affinity estimate (log intensity, higher = more binding, comparable within an allelic series). The binding signal with ALX3 [5] is 8.59 upbm affinity estimate (log intensity, higher = more binding, comparable within an allelic series); in the assay with SHOX [6], 10.1 upbm affinity estimate (log intensity, higher = more binding, comparable within an allelic series); in the assay with ALX1 [7], 11.8 upbm affinity estimate (log intensity, higher = more binding, comparable within an allelic series); with ALX3 [8] it was 12.9 upbm affinity estimate (log intensity, higher = more binding, comparable within an allelic series); with PROP1 [9] it was 12 upbm affinity estimate (log intensity, higher = more binding, comparable within an allelic series); with HESX1 [10] it was 9.64 upbm affinity estimate (log intensity, higher = more binding, comparable within an allelic series). Besides, the binding signal is 12 upbm affinity estimate (log intensity, higher = more binding, comparable within an allelic series) in the assay with PROP1 [11]; 11.2 upbm affinity estimate (log intensity, higher = more binding, comparable within an allelic series) with ALX3 [12]; 11.9 upbm affinity estimate (log intensity, higher = more binding, comparable within an allelic series) with HESX1 [13]; 10.8 upbm affinity estimate (log intensity, higher = more binding, comparable within an allelic series) with ALX3 [14]; 7.94 upbm affinity estimate (log intensity, higher = more binding, comparable within an allelic series) in the assay with PROP1 [15]; 8.2 upbm affinity estimate (log intensity, higher = more binding, comparable within an allelic series) with HESX1 [16]. Moreover, the binding signal with ALX1 [17] was 12.8 upbm affinity estimate (log intensity, higher = more binding, comparable within an allelic series); with ALX3 [18] it was 8.72 upbm affinity estimate (log intensity, higher = more binding, comparable within an allelic series).
With AATTAATT, the binding signal with HESX1 [1] is 13.4 upbm affinity estimate (log intensity, higher = more binding, comparable within an allelic series); with SHOX [2], 12.8 upbm affinity estimate (log intensity, higher = more binding, comparable within an allelic series); with ALX4, 14.3 upbm affinity estimate (log intensity, higher = more binding, comparable within an allelic series); with HESX1 [3] it was 13.2 upbm affinity estimate (log intensity, higher = more binding, comparable within an allelic series); in the assay with MSX2, 13.3 upbm affinity estimate (log intensity, higher = more binding, comparable within an allelic series); with ALX1 [4], 12.4 upbm affinity estimate (log intensity, higher = more binding, comparable within an allelic series). Moreover, the binding signal in the assay with ALX3 [5] is 8.51 upbm affinity estimate (log intensity, higher = more binding, comparable within an allelic series); with SHOX [6], 10.3 upbm affinity estimate (log intensity, higher = more binding, comparable within an allelic series); with ALX1 [7], 12 upbm affinity estimate (log intensity, higher = more binding, comparable within an allelic series); with ALX3 [8] it was 13 upbm affinity estimate (log intensity, higher = more binding, comparable within an allelic series); with PROP1 [9] it was 12.1 upbm affinity estimate (log intensity, higher = more binding, comparable within an allelic series); with HESX1 [10] it was 10.3 upbm affinity estimate (log intensity, higher = more binding, comparable within an allelic series). The binding signal with PROP1 [11] was 12.2 upbm affinity estimate (log intensity, higher = more binding, comparable within an allelic series); with ALX3 [12] it was 11.3 upbm affinity estimate (log intensity, higher = more binding, comparable within an allelic series); with HESX1 [13], 11.8 upbm affinity estimate (log intensity, higher = more binding, comparable within an allelic series); in the assay with ALX3 [14], 10.9 upbm affinity estimate (log intensity, higher = more binding, comparable within an allelic series); with PROP1 [15] it was 8.05 upbm affinity estimate (log intensity, higher = more binding, comparable within an allelic series); in the assay with HESX1 [16], 8.57 upbm affinity estimate (log intensity, higher = more binding, comparable within an allelic series). Also, the binding signal is 13 upbm affinity estimate (log intensity, higher = more binding, comparable within an allelic series) with ALX1 [17] and 8.78 upbm affinity estimate (log intensity, higher = more binding, comparable within an allelic series) in the assay with ALX3 [18].
